About 83,000 compounds went through this panel and 20% of them were active in at least one assay; those are over-represented in the sample as a whole.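 Percent growth is the endpoint: 0 to 100 indicates growth inhibition (40 means 60% inhibition), 0 means no net growth, and negative values indicate cell death.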 Values without a mark were called inactive. Calls of active or inactive are those of the source. Rule for the calls: active = growth percent below 10; inactive = the rest.
What was measured:
Experiment in all cases: NCI-60 one-dose screen, 48 h (100 = growth as untreated, 0 = no growth, -100 = all killed)
Conditions in all cases: 10 µM unless noted
NCI-H23 lung = system: NCI-H23 lung
NCI-H226 lung = system: NCI-H226 lung
NCI-H322M lung = system: NCI-H322M lung
HOP-62 NSCLC = system: HOP-62 NSCLC
NCI-H460 lung = system: NCI-H460 lung
NCI-H522 lung = system: NCI-H522 lung
A549/ATCC NSCLC = system: A549/ATCC NSCLC
786-0 renal = system: 786-0 renal
COLO 205 colon = system: COLO 205 colon
DU-145 prostate = system: DU-145 prostate
K-562 leukemia = system: K-562 leukemia
MDA-MB-231 breast = system: MDA-MB-231 breast
RXF 393 renal = system: RXF 393 renal
SF-268 CNS = system: SF-268 CNS
SF-295 CNS = system: SF-295 CNS
SF-539 CNS = system: SF-539 CNS
UACC-257 melanoma = system: UACC-257 melanoma
M14 melanoma = system: M14 melanoma
MALME-3M melanoma = system: MALME-3M melanoma

Row | Structure (SMILES) | growth (NCI-H23 lung) | growth (NCI-H226 lung) [%] | growth (NCI-H322M lung) | growth (HOP-62 NSCLC) | growth (NCI-H460 lung) | growth (NCI-H522 lung) | growth (A549/ATCC NSCLC) [%] | growth (786-0 renal) | growth (COLO 205 colon) | growth (DU-145 prostate) | growth (K-562 leukemia) | growth (MDA-MB-231 breast) | growth (RXF 393 renal) | growth (SF-268 CNS) [%] | growth (SF-295 CNS) | growth (SF-539 CNS) | growth (UACC-257 melanoma) | growth (M14 melanoma) | growth (MALME-3M melanoma) [%]
1 | CCO/C=N/C1=C(C#N)C(c2ccc(OC)cc2)c2sc3c(CC)cccc3c2O1 (stereo unspecified) | 32.2% | 61.8 | 42.2% | 54.8% | 9.18% (active) | 18.6% | 47.1 | 48.7% | 34.4% | 17.6% | 14.5% | 31.7% | -21% (active) | 61.5 | 3.52% (active) | 4.01% (active) | 73.8% | 16.1% | –
2 | FC(F)(F)c1cc(Nc2cccc(Oc3ccc(NC4=NCCN4)nc3)c2)ccc1Cl | 19.5% | 41.9 | -3.79% (active) | -47.9% (active) | -69.2% (active) | 2.14% (active) | 12.1 | -11.4% (active) | -38.3% (active) | -19.3% (active) | -19% (active) | 9.73% (active) | 18.1% | 34.8 | -78.5% (active) | 51.6% | 27% | -50.7% (active) | –
3 | NC(N)=Nc1ccc(Nc2cccc(Nc3ccc(Cl)c(C(F)(F)F)c3)c2)cn1 | 41.7% | 24.4 | -6.68% (active) | 19.5% | -23.9% (active) | 8.21% (active) | 57 | 72.6% | -25.1% (active) | 66.1% | -2.73% (active) | 31% | 77.6% | 33.1 | 11.6% | 80.7% | 42.9% | 47.3% | –
4 | Cc1nn(-c2ccccc2)c2ncnc(N/N=C/c3cccc(O)c3)c12 | 61.3% | 80.5 | 73.1% | 44.3% | 15.7% | 25.4% | 57.7 | 66.7% | 57.1% | 67.9% | 13.4% | 70.8% | 16.6% | 55.9 | 46.5% | 50.4% | 62.8% | 28.6% | –
5 | Nc1nc(N)c2c(n1)NC(c1ccc(C(F)(F)F)cc1)CC(c1ccc(Nc3nc(NCCO)nc(N4CCOCC4)n3)cc1)=N2 (stereo unspecified) | 72.8% | 70.2 | 95.6% | 47.1% | 48.3% | 52.5% | 74.4 | 62.7% | 71.1% | 79.2% | 17.9% | 80.8% | 67.9% | 63.6 | 73.2% | 75.3% | 80.2% | 71.7% | –
6 | COc1cccc(C(=O)Nc2cccc(C#Cc3cccc4[nH]nc(N)c34)c2)c1 | 66.7% | 49.2 | 84.2% | 63.4% | 44.8% | 21.1% | 51.1 | 80.2% | 67.6% | 70.8% | – | 38.6% | -19.5% (active) | 53 | 54.9% | 36.1% | 82.8% | 32.6% | 79.4
7 | COc1cc(OC)cc(C(=O)Nc2sc3c(c2C(N)=O)CCC(=O)C3)c1 | 19.1% | 86 | 98.6% | 60% | 57.9% | 5.02% (active) | 95.8 | 85% | 47.2% | 99.4% | – | 52.4% | 85.1% | 30.7 | 65.3% | 16.6% | 53.2% | 22.9% | –
8 | CC(C)(C)c1ccc(CC(=O)Nc2sc3c(c2C(N)=O)CCC(=O)C3)cc1 | 7.26% (active) | 11.4 | 44% | 30.5% | 6.79% (active) | -49.3% (active) | 17.1 | 29.1% | -34.4% (active) | 26.4% | – | -20.2% (active) | -12.5% (active) | 26 | 10.1% | -36.4% (active) | -10.8% (active) | – | –

Reference: PubChem BioAssay (NCI)
